Records with an inconclusive call do not appear. The source made the active and inactive calls. Calls come from the whole dose curve.
% is set by controls: 0 for no effect and ±100 for the full control effect.

The assay can be described thus: qHTS assay to identify small molecule agonists or antagonists of the thyroid stimulating hormone receptor (TSHR) signaling pathway - wild type cell line counter screen (AID 1259384). Conditions: HEK293 wild type, cAMP HTRF counter-screen, active compounds read high; series mostly up to 92.4 µM. The text has this: U.S. Tox21 Program National Center for Advancing Translational Sciences [NCATS] NIH Chemical Genomics Center [NCGC] U.S. Environmental Protection Agency [EPA] National Institutes of Environmental Health Sciences [NIEHS] National Toxicology Program [NTP] U.S. Food and Drug Administration [FDA] Tox21 Assay Overview: TSHR is the receptor for thyrotropin (thyroid stimulating hormone or TSH), a member of the glycoprotein hormone family. TSH is released by the anterior pituitary gland and is the main regulator of thyroid gland growth and development. Upon binding circulating thyrotropin, a G-protein signal cascade activates adenylyl cyclase and […] cAMP concentration is increased. cAMP is a key second messenger involved extensively in cellular signal transduction pathways associated with the majority of G-protein coupled receptors (GPCRs). The activation of these GPCRs by neurotransmitters, lipids, nucleotides, peptides and hormones results in the activation or the inhibition of plasma membrane-bound adenylate cyclase through heterotrimeric G-proteins. A cell-based TSHR-Hek293 assay can be used to identify TSHR agonists. To eliminate the false positive compounds identified from screening a cell-based TSHR-Hek293 cell line, cAMP assay in a wild type Hek293 cells was used as a counter screening.
Tox21 Assay Protocol Summary: Hek293 cells (wild type) were dispensed at 800 cells/4 uL/well in 1536-well white plates using a Multidrop dispenser. After the assay plates were incubated at a 37 C/5% CO2 incubator for 18 hrs, 23 nL of compounds dissolved in DMSO, positive controls or DMSO only was transferred to the assay plate by a pin tool, followed by 1 ul medium containing Ro20-1724. After 30 min of incubation at room temperature, 2.5 ul/well of cAMP-d2 and 2.5 ul/well of anti-cAMP-cryptate were added respectively into the assay plates using a Flying Reagent Dispenser. The plates were incubated at room temperature for 1 hr. The fluorescence intensity in the plates was measured using an Envision plate reader. Each test compound was measured at 15 concentrations and in triplicates.
(Quantitative high-throughput screening tests each substance at several concentrations.)
As to `Cc1cccc(C)c1OCC(C)N` (stereo not given), the compound was classed as inactive. On to `Oc1ccccc1-c1nnco1`, for which the compound was called inactive. Still for that read-out and setting: the result for `O=C1c2cccc3c2[C@H](CCC3)CN1[C@@H]1CN2CCC1CC2` reads “inactive”. The same measure, in the same setting: the result for `CNC(=O)[C@H]1O[C@@H](n2cnc3c(NCc4cc(Cl)ccc4OCc4cc(C)no4)ncnc32)[C@H](O)[C@@H]1N` reads “inactive”.

As for `O=Cc1ccc(Cl)c(Cl)c1`, the result was inactive. Same read-out and setting: the result for `COc1ccc(C2CNC(=O)C2)cc1OC1CCCC1` (stereo not given) reads “inactive”; that for `CC(S)C(=O)NCC(=O)O` (stereo not given), “inactive”.

As for `CC1(CO)CN(c2ccccc2)NC1=O` (stereo not given), the compound was called inactive. In the case of `COC(=O)C1CC(=O)C(C(=O)OC)CC1=O` (stereo not given), the cAMP activity change is 2.64% [at 8.39 µM] (inactive). Regarding `NNc1nnc(NN)c2ccccc12`, the compound was classed as inactive.

`Nc1cccc(O)c1`: the compound was called inactive. As to `Nc1nnc(-c2cccc(Cl)c2Cl)c(N)n1`, the outcome was inactive.

As to `CC(=O)N[C@@H](CCC(=O)O)C(=O)O`, the compound was classed as inactive. Still for that read-out and setting: the value for `CO[C@@H]1[C@@H](OC(N)=O)[C@@H](O)[C@H](Oc2ccc3c(O)c(NC(=O)c4ccc(O)c(CC=C(C)C)c4)c(=O)oc3c2C)OC1(C)C` was “inactive”. The same measure, in the same setting: the value for `CN1C(C)(C)CCCC1(C)C` was “inactive”; that for `O=C(O)Cc1cn(-c2ccccc2)nc1-c1ccc(Cl)cc1` was “inactive”; that for `Cc1ccc2ccc(Cl)cc2n1` was “inactive”. Same read-out and setting: the result for `CC(C)NCC(O)COc1ccc(COCCOC(C)C)cc1` (stereo not given) reads “inactive”; that for `CC(C)c1ccc2cc(C(C)C)ccc2c1`, “inactive”. Regarding `CC(=O)CCCCn1c(=O)c2c(ncn2C)n(C)c1=O`, the compound was called inactive. On the same count and under the same terms, the value for `CCCCOCCOC(=O)COc1nc(Cl)c(Cl)cc1Cl` was “inactive”; that for `CC(C)=O` was “inactive”.

With `COc1ccc2c(c1OC)C(=O)O[C@@H]2[C@H]1c2c(cc3c(c2OC)OCO3)CCN1C`, the outcome was inactive. For `O=C(/N=N/C(=O)OCc1ccccc1)OCc1ccccc1`, the result was inactive. Take `Cc1nc2n(c(=O)c1CCN1CCC(c3noc4cc(F)ccc34)CC1)CCC[C@H]2O`: the cAMP activity change was -2.33% [at 18.9 µM] (inactive). As to `COc1ccc(OC)c(Cl)c1`, the compound was called inactive.

For `CCN(CC)CC(=O)Nc1c(C)cccc1C`, the outcome was inactive. The same measure, in the same setting: the value for `CC(C)(C)NC(N)=O` was “inactive”; that for `CCC(CC)CO` was “inactive”; that for `BrCCCCCBr` was “inactive”. Same read-out and setting: the result for `O=C1CC(c2ccc(Cl)cc2)CC(=O)N1` reads “inactive”. For the compound `N[C@@H](CCC(=O)N[C@@H](CS)C(=O)NCC(=O)O)C(=O)O`, the cAMP activity change is 2.89% [at 18.9 µM] (inactive). As for `O=S(=O)(O)CCN1CCN(CCO)CC1`, the compound was classed as inactive. The same measure, in the same setting: the result for `CC(C)CCCC(C)(C)O` reads “inactive”; that for `C=COCCOCCOCCOC=C`, “inactive”. On to `O=C(O)Cc1ccc(Cl)cc1Cl`, for which the outcome was inactive. In the case of `COc1ccc(Br)c(C)c1`, the compound was called inactive.

Take `O=C(O)CCSSCCC(=O)O`: the call was inactive.

With `Cc1cc(NC(=O)C2=C(O)c3ccccc3S(=O)(=O)N2C)no1`, the compound was called inactive. As to `CCCCC(CC)COCCO` (stereo not given), the compound was classed as inactive.

These data come from PubChem BioAssay (Tox21).
